The whole screen tested about 69,000 compounds, of which about 8,600 (12%) showed an effect of 50% or more. This is one part of a sample in which strong results are shown more often than they occur.
System: Plasmodium berghei
Test: Screen against P. berghei liver stage (PbLuc), transformed with Luciferase, at 10uM
Assay type: functional, HepG2
Settings: tested at 10 uM

First: FC(F)(F)c1csc(N2CCN(Cc3ccccn3)CC2)n1
Second: Cn1ccnc1CN1CCN(CC(O)c2cc(F)ccc2F)CC1 (stereo not given)
The INHIBITION of the first is lower: 1.56% for the first, 21.5% for the second.

Compared with `COC(=O)CCN(C)C(=O)c1ccc(-c2cscn2)cc1`, `CN(C)C(=O)c1ccc(-c2cscn2)cc1` is lower in INHIBITION: 67.3% for the first, 14.6% for the second.

Going from `O=C(O)c1ccc(-c2cscn2)cc1` to `CCN(C)C(=O)c1ccc(N(C)Cc2cc(-c3ccncc3)no2)nc1`, the INHIBITION rises from -36.1% to 5.17%.

Going from `Nc1ncnc2[nH]c(N3CCCCC3)nc12` to `c1ncn(Cc2cn3c(n2)CN(CC2CCCCC2)CC3)n1`, the INHIBITION falls from 4.12% to -10.3%.

First: CSc1nc(N)cc(N2C[C@H]3CC[C@@H](C2)N(CC2CC2)C3=O)n1
Second: Cc1cccc(CN2C[C@H]3CC[C@@H](C2)N(Cc2c(C)noc2C)C3=O)n1
The INHIBITION of the first is higher: -65% for the first, -84% for the second.

Compared with `CCC(C)N1C(=O)c2ccc(C(=O)NCCc3c[nH]cn3)cc2C1=O` (stereo not given), `CC(C)CN1C(=O)c2ccc(C(=O)NCCc3c[nH]cn3)cc2C1=O` is lower in INHIBITION: 53.2% for the first, 24.5% for the second.

Going from `O=C(NCCc1c[nH]cn1)c1ccc2c(c1)C(=O)N(C1CC1)C2=O` to `O=C(NCCc1c[nH]cn1)c1ccc2c(c1)C(=O)N(C1CCCC1)C2=O`, the INHIBITION rises from -36.3% to 36.6%.

Compared with `COCCN1C(=O)c2ccc(C(=O)NCCc3c[nH]cn3)cc2C1=O`, `COCCCN1C(=O)c2ccc(C(=O)NCCc3c[nH]cn3)cc2C1=O` is lower in INHIBITION: 68.4% for the first, 34.3% for the second.

Compared with `O=C(NCCc1c[nH]cn1)c1ccc(S(=O)(=O)NC2CCCC2)cc1`, `CC(C)CCN1C(=O)c2ccc(C(=O)NCCc3c[nH]cn3)cc2C1=O` is higher in INHIBITION: 7.65% for the first, 65.4% for the second.

First: CCCNC(=O)c1ccc2c(c1)C(=O)N(CC(C)C)C2=O
Second: CCOc1ccc(CN(CC)C(=O)c2ccc(C)[nH]c2=O)cc1OC
The INHIBITION of the first is higher: 31.8% for the first, 20.85% for the second.

First: CCc1nnc(CN(C)C2CCCN(Cc3noc(C4CC4)n3)C2)o1 (stereo not given)
Second: Cc1nnc(CN2CCCC(c3noc(C4CC4)n3)C2)o1 (stereo not given)
The INHIBITION of the first is higher: 27.8% for the first, -36.3% for the second.

Going from `Cc1ccc(F)c(NC(=O)NCCCn2nc3ccccn3c2=O)c1` to `O=C(Cc1ccccc1F)N1CCC[C@@H]1Cn1c(=O)oc2ccccc21`, the INHIBITION falls from -0.113% to -12%.

First: O=C(c1ccc(-c2cn[nH]c2)nc1)N1CCC(N2CCOCC2)CC1
Second: O=C(c1ccc(-n2cccn2)nc1)N1CCCC(n2cccn2)C1 (stereo not given)
The INHIBITION of the first is lower: 10.1% for the first, 26.45% for the second.

First: CCc1ccc(NS(=O)(=O)C=c2[nH]c(=O)n3cccc3c2=O)cc1
Second: CN(Cc1cccc(C(N)=O)c1)Cc1nc2c(cnn2C)c(=O)[nH]1
The INHIBITION of the first is lower: -101% for the first, -29.7% for the second.

Going from `CC(CCN1CCCn2nc(CNS(C)(=O)=O)cc2C1)c1ccccc1` (stereo not given) to `CC(C)c1nc(C2CCCN2CCS(=O)(=O)c2ccccc2)no1` (stereo not given), the INHIBITION falls from 27.6% to -12.6%.

Compared with `Fc1ccccc1-c1nc(CNCCn2cccn2)cs1`, `CC(c1cccnc1)N(C)Cc1csc(-c2ccccn2)n1` (stereo not given) is higher in INHIBITION: -58.7% for the first, -45.8% for the second.

Compared with `CCN1CCCC12CCN(C(=O)c1nccn1C)CC2`, `CC(C)N1CCC2(CCCN(c3nccc(C(F)(F)F)n3)C2)CC1` is higher in INHIBITION: -26.5% for the first, -12.2% for the second.

Going from `CC(C)N(C)C[C@H]1OC[C@@H]2CCN(Cc3cccc(C#N)c3)C[C@@H]21` to `CC1CCCN(C(=O)c2occc2COc2cccc(C#N)c2)C1` (stereo not given), the INHIBITION rises from 23.3% to 35.1%.

Going from `CSc1nc2ccsc2c(=O)n1CC(=O)NC1CCCCC1` to `CSc1nc2ccsc2c(=O)n1CC(=O)NC1CCCC1`, the INHIBITION falls from 26.6% to -58.7%.

First: CCN(CC)c1nc2ccsc2c(=O)n1CCC(=O)NCc1ccco1
Second: CCN(CC)c1nc2ccsc2c(=O)n1CCC(=O)NCc1cccs1
The INHIBITION of the first is higher: 55.7% for the first, 30.2% for the second.

Compared with `CCN(CC)c1nc2ccsc2c(=O)n1CCC(=O)NC1CCCC1`, `O=C(CS(=O)(=O)C1CCCC1)NC1CCc2nccn2C1` (stereo not given) is lower in INHIBITION: 58.4% for the first, 19.2% for the second.

Going from `Cc1ccn(CCC(=O)NCc2ccco2)n1` to `Cc1cc(CN2CC[C@H]3OCC[C@@]3(C(=O)NCc3ccco3)C2)no1`, the INHIBITION falls from 26% to -0.813%.

Compared with `O=C(Nc1cccnc1)NC(CCCO)c1ccccc1` (stereo not given), `CC(c1cccnc1)N(C)Cc1ccccn1` (stereo not given) is higher in INHIBITION: 14.1% for the first, 70.4% for the second.

Going from `COCCN1C[C@H]2[C@@H](C1)N(Cc1cnn(C)c1)CC[C@H]2OC` to `CC(NCc1cccc(NC(=O)C2CCCCC2)c1)c1cnn(C)c1` (stereo not given), the INHIBITION rises from -4.88% to 45.4%.

Compared with `COc1ccc(OC)c(Sc2ncccc2C(=O)NCC2CC2)c1`, `CC(C)c1ccc(O)c(C(=O)NC2CCN(c3ncccn3)CC2)c1` is lower in INHIBITION: 23.3% for the first, 0.643% for the second.

First: CC(c1ccncn1)N(C)Cc1cc(O)c2cc(F)ccc2n1 (stereo not given)
Second: CC(c1ccon1)N(C)Cc1cc(O)c2cc(F)ccc2n1 (stereo not given)
The INHIBITION of the first is lower: 28.3% for the first, 36% for the second.

Compared with `COc1ncc(CN(C)C(C)c2cccnc2)cn1` (stereo not given), `CC(c1cccnc1)N(C)Cc1cc(O)c2cc(F)ccc2n1` (stereo not given) is higher in INHIBITION: 5.85% for the first, 66.8% for the second.

Going from `c1ccc(CCCN2CCCC2Cn2cncn2)cc1` (stereo not given) to `c1ccc(CNc2ncc(CN3CCCN4CCC[C@H]4C3)cn2)cc1`, the INHIBITION rises from -25.9% to 30.3%.

Going from `CCN(C)C(=O)c1ccc(N(C)Cc2cc(-c3cccnc3)no2)nc1` to `CCc1ncc(C(=O)N(C)Cc2cc(-c3ccncc3)no2)cn1`, the INHIBITION rises from 34% to 59.7%.

Going from `Cc1cc(NCCc2nc(C)cs2)nc(-c2cccnc2)n1` to `CCc1nc(CNc2cc(C)nc(-c3cccnc3)n2)cs1`, the INHIBITION rises from -25.1% to 54.9%.

First: Cc1cc(NCCc2c[nH]cn2)nc(-c2cccnc2)n1
Second: Cc1cc(NCCc2c(C)n[nH]c2C)nc(-c2cccnc2)n1
The INHIBITION of the first is lower: -14.1% for the first, 16.69% for the second.

First: Cc1cc(NCCc2nnc(N)s2)nc(-c2cccnc2)n1
Second: CCc1csc(CNc2cc(C)nc(-c3cccnc3)n2)n1
The INHIBITION of the first is lower: 16.7% for the first, 56.05% for the second.

Going from `CSC(C)(C)CNC(=O)NCc1cccc(-n2ccnc2)c1` to `CC(C)C(c1cccnc1)N(C)C(=O)Cc1ccc(O)cc1` (stereo not given), the INHIBITION falls from 17.2% to -30%.

First: CN(C)[C@H]1CCCCN(Cc2cnc(NCc3ccccc3)nc2)C1
Second: c1ccc(CNc2ncc(CN3CC[C@@H]4CC[C@H](C3)N4)cn2)cc1
The INHIBITION of the first is higher: 57.5% for the first, 30.3% for the second.

Going from `CC(C)(C)c1n[nH]c(C2CN(C(=O)c3csnn3)CCO2)n1` (stereo not given) to `Cc1cc(C2CCCN(C(=O)c3c(C)noc3C)C2)n[nH]1` (stereo not given), the INHIBITION falls from 11.1% to -2.37%.

Compared with `NC(=O)C1CCN(C(=O)NC2CCc3cc(Cl)ccc32)CC1` (stereo not given), `CN1CCC(N(C)C(=O)c2cnn(-c3cc(F)ccc3F)c2N)CC1` is higher in INHIBITION: 18.4% for the first, 39.2% for the second.

Going from `C[C@H]1CN(C)C[C@@]12COCCN(C(=O)Cc1ccccc1)C2` to `NC(=O)C1CN(C(=O)c2ccc(F)cc2)CCN1CCc1ccccc1` (stereo not given), the INHIBITION rises from -21.7% to 22%.

Going from `CC(=O)N1CCN([C@@H]2CCC[C@@H](N(C)C(=O)C3CC3)[C@H]2O)CC1` to `CC(=O)N[C@@H]1CN(C(=O)CC2CCOCC2)C[C@H]1O`, the INHIBITION falls from 45.6% to -5.8%.

Going from `COc1cccc(Cn2ncnc2COC(C)C)c1` to `CC(C)C(c1cccnc1)N(C)C(=O)Cc1c(F)cccc1F` (stereo not given), the INHIBITION rises from -16.1% to 41.8%.

Going from `COc1ccc2c3c1CN(C(C)=O)CC3=CC(C)(C)CO2` to `COC(=O)N1CC2=CC(C)(C)COc3ccc(OC)c(c32)C1`, the INHIBITION rises from 52.5% to 63.1%.

Compared with `COCCOC(=O)N1CC2=CC(C)(C)COc3ccc(OC)c(c32)C1`, `COCC(=O)N1CC2=CC(C)(C)COc3ccc(OC)c(c32)C1` is higher in INHIBITION: -3.5% for the first, 48% for the second.

Going from `COc1ccc2c3c1CN(C(=O)N(C)C)CC3=CC(C)(C)CO2` to `CCNC(=O)N1CC2=CC(C)(C)COc3ccc(OC)c(c32)C1`, the INHIBITION falls from 25.3% to 22.2%.

Going from `CC(C)NC(=O)c1nnn(-c2ccc(F)cc2)c1C1CC1` to `Cc1ccc(Cl)c(CN2CCC(c3nccn3C(C)C)CC2)c1F`, the INHIBITION rises from -38.2% to -7.71%.

Compared with `CCOC(=O)N1CCC(NC(C)c2ccccc2-n2cccn2)CC1` (stereo not given), `Cc1ccc(CC2CCCN2CC(=O)NCc2ccccn2)cc1` (stereo not given) is higher in INHIBITION: 17.5% for the first, 28.4% for the second.

Going from `CC(C)c1nn(C)c(N(C)C)c1CNCc1ccc(N(C)C)nc1` to `CCNC(=O)N(C)C(c1cccnc1)C(C)C` (stereo not given), the INHIBITION rises from 13.5% to 63.5%.

First: Cc1cc(NC(=O)C2CCN(c3nnc(C)c(C)c3C#N)CC2)no1
Second: Cc1cc(NC(=O)C2CCN(c3ncccc3C#N)CC2)no1
The INHIBITION of the first is lower: 19.4% for the first, 50.1% for the second.

Compared with `Cc1cc(C(=O)NC2CCN(c3ncccc3C#N)CC2)no1`, `O=C(NC1CCN(c2ncccn2)CC1)c1cc2c([nH]c1=O)CCC2` is lower in INHIBITION: 5.23% for the first, -46.5% for the second.

Compared with `Cn1cc(C2=NOC(C(=O)NC3(c4ccccc4F)CCCC3)C2)cn1` (stereo not given), `Nc1ncccc1CN1CCOCC1CC(=O)NCc1ccccn1` (stereo not given) is higher in INHIBITION: 45.6% for the first, 47.6% for the second.

First: O=C(CN1CCCC1CC(=O)c1ccccc1)NCc1ccccn1 (stereo not given)
Second: O=C(CN1CCOCC1CC(=O)c1ccco1)NCc1ccccn1 (stereo not given)
The INHIBITION of the first is lower: 1.93% for the first, 54.3% for the second.

Compared with `CN(C)S(=O)(=O)N1CCOCC1CC(=O)NCCOc1ccccc1` (stereo not given), `O=C(CC1COCCN1S(=O)(=O)c1ccccc1)NCc1ccccn1` (stereo not given) is higher in INHIBITION: 23.5% for the first, 68.5% for the second.

Compared with `CCC(NC(=O)c1cnc(-c2cccnc2)nc1)c1ccnn1C` (stereo not given), `O=C(Nc1cccnc1)[C@@H]1C[C@H]2OCC[C@H]2N(Cc2ccsc2)C1` is higher in INHIBITION: -31.4% for the first, -2.84% for the second.

Going from `O=C(NCCCN1CCOCC1)c1ccn(COc2ccc(Br)cc2)n1` to `COc1c[nH]c(C(=O)N2CCN(c3cccc(Cl)c3)CC2)cc1=O`, the INHIBITION falls from 47.4% to 38.8%.

`O=C(NC1CCN(c2ncccn2)CC1)c1cc2c(cc1O)CCCC2` gave an INHIBITION of 55%.
